# Measured values taken from the supplement of paper PMC5919970.
# Counter-ions that a name gives are not always drawn. In all, about 2,000 compounds were measured (“fractional viability relative to vehicle”: median about 0.91, lowest 2% from about 0.045 on). Only a selection was taken, and the lowest values are over-represented in it overall.
# Tested on: TYKNU
# Experiment: fractional viability relative to vehicle; TYKNU is a high-grade serous ovarian cancer line; higher = less growth inhibition
# Conditions: 72 h
# In short: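 Drug treatment lasted 72 h, with cells grown at 37 °C in 5% CO2 in RPMI 1640 supplemented with 10% FBS. Beforehand, TYKNU control cells or their lentiCRISPRv2 knockout derivatives had been seeded at 500 cells per well into drug-stamped 384-well plates carrying a ~2100-compound library at 2 or 10 μM, in duplicate. Viability came from Cell Titer Glo luminescence, with averaged duplicate treatment wells normalised to duplicate control wells in the same plate position.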
# [1] = 2uM, genotype: DNM1L knockout (sgDNM1L #1)
# [2] = 2uM, genotype: sgCTRLA1 (non-targeting control)
# [3] = 10uM, genotype: DNM1L knockout (sgDNM1L #1)
# [4] = 10uM, genotype: sgCTRLA1 (non-targeting control)
Structure (SMILES),fractional viability [1],fractional viability [2],fractional viability [3],fractional viability [4]
C[C@@H]1CC[C@@]2(OC1)O[C@H]1C[C@H]3[C@@H]4CC=C5C[C@@H](O[C@@H]6O[C@H](CO)[C@@H](O[C@@H]7O[C@@H](C)[C@H](O)[C@@H](O)[C@H]7O)[C@H](O)[C@H]6O[C@@H]6O[C@@H](C)[C@H](O)[C@@H](O)[C@H]6O)CC[C@]5(C)[C@H]4CC[C@]3(C)[C@H]1[C@@H]2C [Dioscin],0.0559,0.0816,0.0468,0.0196
Cc1cc2c(C(C)C)c(O)c(O)c(C=O)c2c(O)c1-c1c(C)cc2c(C(C)C)c(O)c(O)c(C=O)c2c1O [Gossypol],0.9,1.04,0.253,0.247
CCN(Cc1ccc(Cl)nc1)/C(=C/[N+](=O)[O-])NC [Nitenpyram],0.733,1.08,0.638,0.862
Cc1ccc(-n2nccn2)c(C(=O)N2CCN(c3nc4cc(Cl)ccc4o3)CC[C@H]2C)c1 [Suvorexant (MK-4305)],0.969,1.14,0.861,1.04
CC(C)=CCC[C@]1(C)C=Cc2c(O)c3c(c(CC=C(C)C)c2O1)O[C@]12C(=C[C@@H]4C[C@H]1C(C)(C)O[C@@]2(C/C=C(/C)C(=O)O)C4=O)C3=O [Gambogic Acid],0.068,0.0361,0.0214,0.00876
CN(C)Cc1c[nH]c2ccccc12 [Gramine],0.908,1.14,0.859,0.971
[O-][n+]1ccccc1[S-].[O-][n+]1ccccc1[S-].[Zn+2] [Zinc Pyrithione],0.0424,0.0207,0.0251,0.0128
Cc1sc2c(c1C)C(c1ccc(Cl)cc1)=N[C@@H](CC(N)=O)c1nnc(C)n1-2,0.35,0.412,0.319,0.408
c1ccc([C@@H]2C[C@H]2NC2CCNCC2)cc1,0.728,0.964,0.712,0.824
CC(=O)Nc1ccc(Cc2ccc(NC(C)=O)cc2)cc1,0.759,0.99,0.747,0.791
O=C(O[C@H]1C[C@H]2CC[C@@H](C1)[N+]21CCCC1)C(O)(c1ccccc1)c1ccccc1 [Trospium chloride],0.962,1.06,0.908,1.09
Cc1cccc(Cc2c[nH]cn2)c1C [Detomidine HCl],1.07,1.01,0.798,1.1
CN[C@@H]1C[C@H]2O[C@@](C)([C@@H]1OC)n1c3ccccc3c3c4c(c5c6ccccc6n2c5c31)C(=O)NC4 [Staurosporine],0.092,0.066,0.0336,0.0269
Cn1c(COP(=O)(NCCBr)NCCBr)cnc1[N+](=O)[O-],1.47,1.27,0.89,1.27
CCN(CC)C(=O)c1ccc(C2=CC3(CCNCC3)Oc3cccc(O)c32)cc1,1.05,1.03,0.914,0.931
C[C@@H]1O[C@@H](O[C@H]2C[C@@H](O)[C@]3(CO)[C@H]4[C@H](O)C[C@]5(C)[C@@H](C6=CC(=O)OC6)CC[C@]5(O)[C@@H]4CC[C@]3(O)C2)[C@H](O)[C@H](O)[C@H]1O [Ouabain],0.05,0.0369,0.0346,0.0311
N#C[C@H](O[C@@H]1O[C@H](C(=O)O)[C@@H](O)[C@H](O)[C@H]1O)c1ccccc1 [Laetrile],0.984,1.23,0.709,1.16
COc1cc(-n2c(=S)[nH]c3ccccc3c2=O)c(Cl)cc1Cl [Mdivi-1],0.879,0.994,0.654,0.851
Cc1cccc(C)c1NC(=O)CN1CCCC1=O [Nefiracetam],0.909,1.08,1.02,1.16
CC(C)N(CCNC(=O)CN1CCCC1=O)C(C)C [Pramiracetam],0.94,1.16,0.882,1.02
C[C@@H]1[C@H](O)[C@@H](C)/C=C/C=C/CC/C=C/C=C/C=C/C=C/[C@H](O[C@H]2O[C@@H](C)[C@H](O)[C@@H](N)[C@H]2O)C[C@@H]2O[C@](O)(C[C@@H](O)[C@H](O)CC[C@@H](O)C[C@@H](O)C[C@@H](O)CC(=O)O[C@H]1C)C[C@H](O)[C@H]2C(=O)O [Nystatin (Fungicidin)],0.929,1.11,0.854,1.03
O=C(O)c1nn(Cc2ccc(Cl)cc2Cl)c2ccccc12 [Lonidamine],0.961,1.06,0.87,1.16
Cc1sc2c(c1C)C(c1ccc(Cl)cc1)=N[C@@H](CC(=O)OC(C)(C)C)c1nnc(C)n1-2,0.37,0.516,0.278,0.394
O=C(O)CNC(=O)c1c(O)c2ccccc2n(Cc2ccccc2)c1=O,1.04,1.17,0.762,1
O=c1[nH]c2ccc(Cl)cc2c(N[C@@H]2CN3CCC2CC3)c1-c1nc2ccccc2[nH]1,0.154,0.195,0.0777,0.0446
